Assay outcomes (PubChem BioAssay)
NOMO-1 viab: STK33 inhibitor candidate reducing NOMO-1 cell viability. NOMO-1 AML viability, CellTiter-Glo luminescence, 72 h. inhibition, % (no concentration beside the values). hit rate 7.5% among 37,000. AID 2330; in the data active = inhibition above about 80%; inconclusive = no clear call, values can overlap the other calls
PD-1 reverse act: activators reversing PD-1 mediated T-cell inhibition | primary human CD4 T cells, PD-L1 beads, CellTiter-Glo 96 h | activation, % (test concentration not listed) | 29,000 tested, under 10 active; call rule not given here;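 also: 0% = median vehicle wells and 100% = positive control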
STK33 inh: blocks human STK33 kinase activity. Q9BYT3. ADP-Glo luminescence, MBP substrate. inhibition, % at 12.5 µM. hit rate 0.44% among 27,000; in the data active = inhibition above about 20%; inconclusive = no clear call, values can overlap the other calls
Target sequence (Q9BYT3 whole entry, looked up): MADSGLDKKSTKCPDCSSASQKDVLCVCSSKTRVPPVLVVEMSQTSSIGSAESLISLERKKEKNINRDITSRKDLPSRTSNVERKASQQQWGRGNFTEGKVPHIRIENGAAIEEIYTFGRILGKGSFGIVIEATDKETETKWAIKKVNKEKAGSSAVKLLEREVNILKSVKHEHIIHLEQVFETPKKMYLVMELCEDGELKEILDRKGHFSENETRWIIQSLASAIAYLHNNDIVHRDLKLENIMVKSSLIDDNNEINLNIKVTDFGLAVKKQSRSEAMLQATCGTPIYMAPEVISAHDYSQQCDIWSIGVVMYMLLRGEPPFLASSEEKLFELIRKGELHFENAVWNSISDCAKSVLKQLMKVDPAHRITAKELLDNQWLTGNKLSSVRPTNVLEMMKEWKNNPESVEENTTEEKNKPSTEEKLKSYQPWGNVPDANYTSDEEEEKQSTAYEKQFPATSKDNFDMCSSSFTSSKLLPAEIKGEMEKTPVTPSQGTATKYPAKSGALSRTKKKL
Numbers without * were called inactive; ? = inconclusive; / = not tested or not shown. The full list was thinned out, with hits kept by preference.

SMILES	NOMO-1 viab	PD-1 reverse act	STK33 inh
C[C@H](CO)N1C[C@H](C)[C@H](CN(C)CC2CCCCC2)Oc2ccc(NC(=O)Nc3ccccc3)cc2CC1=O	105.9*	/	/
C[C@@H]1CN([C@@H](C)CO)C(=O)c2cc(N(C)C)ccc2O[C@H]1CN(C)Cc1ccc(C(=O)Nc2ccccc2N)cc1	109.7*	-3.7	/
CCc1ccc(N=Cc2c(O)n(-c3ccccc3)c(=O)c3ccccc23)cc1	120.0*	0.1	/
COc1ccc(SC(=O)c2cc(C)n(Cc3c(Cl)cccc3Cl)n2)cc1	-0.4	0.1	/
C=CCNC(=O)CC1CCCCC1	-8.6	0.0	/
O=c1c2c(nc3nc(NCc4cccc([N+](=O)[O-])c4)[nH]n13)CCC2	28.1	/	1.1
COC(=O)c1cc(NC(=O)COc2ccccc2OC)cc(C(=O)OC)c1	36.5	1.2	1.4
C[C@@H]1CN([C@@H](C)CO)C(=O)c2cc(NC(=O)Nc3cccc4ccccc34)ccc2O[C@@H]1CN(C)Cc1ccc(C(F)(F)F)cc1	106.4*	-6.7	-1.4
CC1(C)CC(C)(c2ccccc2)c2cc(SC#N)ccc2N1 (centres undefined)	113.7*	-4.8	/
Cc1noc(C)c1S(=O)(=O)Nc1ccc2c(c1)C(=O)N([C@@H](C)CO)C[C@H](C)[C@@H](CN(C)Cc1ccc(Oc3ccccc3)cc1)O2	25.6	-2.6	/
N#CC1CN(CCc2ccccc2)CN(CCc2ccccc2)C1	111.4*	-6.2	/
CCOC(=O)c1cnc2c(c(C3CC3)nn2C)c1N1CCOCC1	4.0	0.0	/
Cc1sc(NC(=O)c2ccccc2)c(C(=O)NCc2cccnc2)c1C	4.2	-0.4	-2.4
COc1ccc(C(=O)O[C@H]2CC(C)=CC[C@]3(C)[C@@H]2[C@](O)(C(C)C)C[C@@H]3O)cc1	17.7	4.3	-5.2
O=C(C1=C[C@H](c2ccc3c(c2)Cc2ccccc2-3)C[C@H](OCc2ccc(CO)cc2)O1)N1CCCCC1	/	/	-0.6
C/C(C=Nc1c(C)n(C)n(-c2ccccc2)c1=O)=C/c1ccccc1	4.1	3.9	0.3
O=C(N1CCCc2ccccc21)C(F)(F)F	-6.0	0.1	/
C[C@H](CO)N1C[C@H](C)[C@H](CN(C)Cc2ccc(Cl)c(Cl)c2)Oc2ccc(NC(=O)CCCCCC(=O)Nc3ccccc3N)cc2C1=O	132.6*	-0.9	/
COC(=O)COc1cccc(NC(=O)c2ccccc2-c2ccccc2C(=O)O)c1	-4.2	3.1	-1.0
COc1ccc(NC(=O)Nc2ccc3c(c2)CC(=O)N([C@@H](C)CO)C[C@H](C)[C@H](CN(C)S(=O)(=O)c2ccc(Cl)cc2)O3)cc1	112.5*	-0.2	/
C[C@@H]1CN([C@H](C)CO)C(=O)c2cccc(NC(=O)Nc3ccc(F)cc3)c2O[C@@H]1CN(C)S(=O)(=O)c1cccs1	22.2	-1.3	/
